The structures appear in SMILES notation. Records with an inconclusive call do not appear. Entries that show only a call come without a potency. Calls of active or inactive are those of the source. The call rests on the fitted dose curve; in most records, active means well fitted inhibition curve with a large enough effect; inconclusive means small, poorly fitted or top-dose-only effect; inactive means flat fitted curve, though single readings scatter.

We go through 28 molecules from PubChem BioAssay (NCATS).
Potency means the concentration at half of the fitted maximal effect.

System in the first test: not listed separately
The experiment in a line: Drug repurposing screens with cells derived from glioblastoma tumor samples (AID 1345199). Further: nearly all actives have a fitted effect of over 40% in size. Particulars: GBM patient neurospheres viability, ATP luminescence, 48 h; tumour line A. The procedure, abridged:
(§1)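 Four patient lines of CD133+ GBM neurospheres were screened at several concentrations; hits were retested in those lines plus three slower-growing GBM lines, using 48-hour treatment and ATP-based viability.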
As to `O=C(CCCN1CCC(n2c(=S)[nH]c3ccccc32)CC1)c1ccc(F)cc1`, the Potency was 8.91 µM (active).
`CCOC(=O)Nc1ccc2c(c1)N(C(=O)CN(C)C)c1ccccc1CC2`: the Potency is 44.7 µM (active).
For the molecule `Cc1ccc(C2(O)CCN(CCCC(=O)c3ccc(F)cc3)CC2)cc1`, the Potency was 6.31 µM (active).
In the case of `Cc1cccc(C)c1N(CCCc1cccnc1)C(=O)C(C)N` (stereo unspecified), the Potency was 11.2 µM (active).
Regarding `CCCOc1ccc2nc(NC(=O)OC)sc2c1`, the Potency was 8.91 µM (active).
Turning to `Cc1ccc(/C(=C\CN2CCCC2)c2cccc(/C=C/C(=O)O)n2)cc1`, the Potency was 35.5 µM (active).

Still in this test, the particulars now being: GBM patient neurospheres viability, ATP luminescence, 48 h; tumour line D.
With `O=C(CCCN1CCC(n2c(=S)[nH]c3ccccc32)CC1)c1ccc(F)cc1`, the Potency is 11.2 µM (active).
Regarding `CCOC(=O)Nc1ccc2c(c1)N(C(=O)CN(C)C)c1ccccc1CC2`, the Potency is 56.2 µM (active).
As for `Cc1ccc(C2(O)CCN(CCCC(=O)c3ccc(F)cc3)CC2)cc1`, the Potency is 12.6 µM (active).
For the molecule `CCCOc1ccc2nc(NC(=O)OC)sc2c1`, the Potency was 10 µM (active).

The subject of a further test is astro (control astrocytes). Described as above. Particulars: viability, ATP luminescence, 48 h; series mostly up to 45.9 µM. The procedure, abridged:
as §1
In the case of `c1ccc2c(CCC3CCNCC3)c[nH]c2c1`, the Potency result was “inactive”.
Consider `CC(=O)O[C@H]1CC[C@@]2(C)C(=CC[C@H]3[C@@H]4CC[C@H](C(C)=O)[C@@]4(C)CC[C@@H]32)C1`, for which the Potency result was “inactive”.
The same measure, in the same setting: next, `CC(=O)O[C@H]1C[C@@H]2CC[C@@H]3[C@H](CC[C@@]4(C)[C@H]3C[C@H](N3CC[N+](C)(C)CC3)[C@@H]4OC(C)=O)[C@@]2(C)C[C@@H]1N1CC[N+](C)(C)CC1`: “inactive”; `O=C(CCCN1CCC(n2c(=S)[nH]c3ccccc32)CC1)c1ccc(F)cc1`: “inactive”.
For the molecule `NNc1nnc(Cc2ccncc2)c2ccccc12`, the Potency result was “inactive”.
For the molecule `O=C(Cn1c(=O)sc2ccc(Cl)cc21)N1CCN(CCO)CC1`, the Potency entry was “inactive”.
On to `CCC(c1ccccc1)c1noc(CCN(CC)CC)n1` (stereo unspecified), for which the Potency result is “inactive”.
As to `C[N+](C)(CCCCCC[N+](C)(C)C1c2ccccc2-c2ccccc21)C1c2ccccc2-c2ccccc21`, the Potency result was “inactive”.
In the case of `COC(=O)C[C@](O)(CCCC(C)(C)O)C(=O)O[C@@H]1C(OC)=CC23CCCN2CCc2cc4c(cc2[C@H]13)OCO4` (stereo partly specified), the Potency was 1.12 µM (active).
Same read-out and setting: for `CC(CC(c1ccccc1)c1ccccc1)NC(C)(C)C` (stereo unspecified) the value was “inactive”; for `CCOC(=O)Nc1ccc2c(c1)N(C(=O)CN(C)C)c1ccccc1CC2`, “inactive”; for `COC1=C(C(=O)O)N2C(=O)[C@@H](NC(=O)[C@H](N)C3=CCC=CC3)[C@H]2SC1`, “inactive”.
The same measure, in the same setting: next, `CCCCCCCC/C=C\CCCCCCCC(=O)OC[C@@H](O)[C@H]1OC[C@H](O)[C@H]1O`: “inactive”; `Cc1c(O)cc2c(c1C)O[C@](C)(CCC[C@H](C)CCC[C@H](C)CCCC(C)C)CC2`: “inactive”.
Turning to `CCN(CC)c1ccc(C(=C2C=CC(=[N+](CC)CC)C=C2)c2ccccc2)cc1`, the Potency was 2 µM (active).
In the case of `CCOC(=O)Cc1cccc(-c2cc(CCCCCCc3ccc(O[C@H]4O[C@H](COC(C)=O)[C@@H](OC(C)=O)[C@H](OC(C)=O)[C@@H]4OC(C)=O)c(-c4cccc(CC(=O)OCC)c4)c3)ccc2O[C@H]2O[C@H](COC(C)=O)[C@@H](OC(C)=O)[C@H](OC(C)=O)[C@@H]2OC(C)=O)c1`, the Potency result was “inactive”.
For the molecule `Cc1ccc(C2(O)CCN(CCCC(=O)c3ccc(F)cc3)CC2)cc1`, the Potency result was “inactive”.
In the case of `COc1cc([C@@H]2c3cc4c(cc3C(O[C@@H]3O[C@@H]5COC(c6cccs6)O[C@H]5[C@H](O)[C@H]3O)C3COC(=O)[C@@H]32)OCO4)cc(OC)c1O` (stereo partly specified), the Potency was 12.6 µM (active).
The same measure, in the same setting: next, `C[C@]12CC[C@@H]3c4ccc(OS(=O)(=O)O)cc4CC[C@H]3[C@@H]1CCC2=O`: “inactive”; `Cc1cccc(C)c1N(CCCc1cccnc1)C(=O)C(C)N` (stereo unspecified): “inactive”; `CNC[C@@H]1CC[C@@H](N)[C@@H](O[C@H]2[C@H](O)[C@@H](O[C@H]3OC[C@](C)(O)[C@H](NC)[C@H]3O)[C@H](N)C[C@@H]2N)O1`: “inactive”.
On the same count and under the same terms, for `CC(C)(C)CC(=O)OCC(=O)[C@@]12OC(C)(C)O[C@@H]1C[C@H]1[C@@H]3CCC4=CC(=O)C=C[C@]4(C)[C@@]3(F)[C@@H](O)C[C@@]12C` the value was “inactive”; for `COC(C)=O`, “inactive”; for `C/C=C(/CC[C@@H](C)[C@H]1CC[C@H]2C3=CC[C@H]4[C@H](C)[C@@H](O)CC[C@]4(C)[C@H]3CC[C@]12C)C(C)C`, “inactive”.
On to `CCOC(=O)COc1ccc2c(=O)cc(-c3ccccc3)oc2c1`, for which the Potency entry is “inactive”.
The same measure, in the same setting: for `C[C@H](/C=C/[C@H](C)C(C)(C)O)[C@H]1CC[C@H]2/C(=C/C=C3C[C@@H](O)C[C@H](O)C3)CCC[C@]12C` the value was “inactive”.
